{"source": "PubChem BioAssay (NCI)", "note": "About 83,000 compounds went through this panel and 20% of them were active in at least one assay; those are over-represented in the sample as a whole.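 Growth was measured after 48 h exposure to one concentration of compound in 96-well plates. Values under 10 count as active.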 A number with no mark means an inactive call. Activity calls are given as the source filed them."}
{"tested_on": "MDA-MB-468 breast", "experiment": "NCI-60 one-dose screen, 48 h (100 = growth as untreated, 0 = no growth, -100 = all killed)", "conditions": "10 µM unless noted"}
{"smiles": "COc1cc(CCc2cc(NC(=O)c3ccc(N4C[C@@H](C)N[C@@H](C)C4)cc3)n[nH]2)cc(OC)c1", "growth": "71.3%"}
{"smiles": "O=C1/C(=C\\c2cn(C(=O)c3ccc(Cl)cc3)c3ccccc23)c2ccccc2N1C(=O)c1ccc(Cl)cc1", "growth": "51.7%"}
{"smiles": "Nc1c(C(=O)Nc2ccccc2Cl)sc2nc3c(cc12)CCCCCC3", "growth": "-1.41% (active)"}
{"smiles": "CCCCOC(OCCCC)c1ccccc1", "growth": "104%"}
{"smiles": "COc1ccc(-c2cnc3ccccc3n2)cc1", "growth": "99.7%"}
{"smiles": "CC(C)(C)c1ccc(C(=O)N/N=C/c2ccc(O)cc2O)cc1", "growth": "-32.5% (active)"}
{"smiles": "CC/C=C\\C[C@H]1C/C=C2/C(=O)C=C[C@H]2C/C=C\\CCCC(=O)O1", "growth": "31.7%"}
{"smiles": "CN1CCN(c2nc(NCCCNc3ccnc4cc(Cl)ccc34)c3ccccc3n2)CC1", "growth": "54.6%"}
{"smiles": "CCN1CCN(CCNc2nccc(-c3c(-c4ccc(F)c(OC)c4)nc4sccn34)n2)S1(=O)=O", "growth": "80.1%"}
{"smiles": "Cn1cc(-c2nnc(-c3cn(C)c4ncc(Br)cc34)o2)c2ccccc21", "growth": "39.3%"}
{"smiles": "NC(=O)c1cccc(-c2ccccc2N2CCCCC2)c1", "growth": "94.2%"}
{"smiles": "CCCc1n(Cc2ccc3ccccc3n2)cc[n+]1Cc1ccc2ccccc2n1", "growth": "-39.9% (active)"}
{"smiles": "COc1cc(C2NC(=O)C(C#N)=C(Nc3cccc(C)c3)S2)ccc1O", "note": "(stereo unspecified)", "growth": "96.6%"}
{"smiles": "COc1ccc(C2NC(=O)Nc3ccccc32)c(OC)c1", "note": "(stereo unspecified)", "growth": "103%"}
{"smiles": "CC(O)c1cnc(/C=C2\\SC(=S)N(Cc3ccccc3)C2=O)s1", "note": "(stereo unspecified)", "growth": "13.8%"}
{"smiles": "CCN(CCO)CC(C)Nc1ccc([N+](=O)[O-])c2sc3ccccc3c(=O)c12", "note": "(stereo unspecified)", "growth": "21%"}
{"smiles": "CCOC(=O)c1[nH]c(=O)c2c(C)nc(-c3ccccc3)cc2c1O", "growth": "92.9%"}
{"smiles": "Cc1cccc(Oc2ccc(Nc3ncnc4ccc(NC(=O)CN5CCN(C)CC5)cc34)cc2Cl)c1", "growth": "-62.9% (active)"}
{"smiles": "COc1cc(/C=C/C(=O)c2ccc(O)c(CN3CCN(c4cc5c(cc4F)c(=O)c(C(=O)O)cn5C4CC4)CC3)c2)cc(OC)c1OC", "growth": "6.61% (active)"}
{"smiles": "O=[N+]([O-])c1cccc(N=NNc2cccc([N+](=O)[O-])c2)c1", "growth": "57.9%"}
{"smiles": "CC(C)OCC(CCl)OC(=O)Nc1ccccc1", "note": "(stereo unspecified)", "growth": "112%"}
{"smiles": "CCOC(=O)C/C(C)=N\\O", "growth": "98.2%"}
{"smiles": "Cc1oc2nc[nH]c(=O)c2c1C(=O)/C=C/c1ccc(Cl)cc1Cl", "growth": "86.7%"}
{"smiles": "O=c1nc(-c2ccccc2)c2cc(-c3ccc(N4CCCC4)nc3)ccc2[nH]1", "growth": "48.4%"}
{"smiles": "Cc1nc([P+](c2ccccc2)(c2ccccc2)c2ccccc2)c(N2CCCCC2)o1", "growth": "0.108% (active)"}
{"smiles": "CCOC(=O)c1ccc(NC(=O)CCCN(CC)CC)cc1", "growth": "115%"}
